In PubChem BioAssay (NCI):
Compounds without any hit were thinned out: in the full panel of roughly 83,000, 20% have a hit.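 Negative percent growth values reflect cell death: -40 means 40% of the cells present at the start died, and -100 means all died.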 Active and inactive are the calls of the source. How the source made its calls: active means growth percent below 10; inactive means the rest.

Columns and labels:
Experiment in all cases: NCI-60 one-dose screen, 48 h (100 = growth as untreated, 0 = no growth, -100 = all killed)
Conditions in all cases: 10 µM unless noted
NCI-H23 lung = test system: NCI-H23 lung
NCI-H226 lung = test system: NCI-H226 lung
NCI-H322M lung = test system: NCI-H322M lung
HOP-62 NSCLC = test system: HOP-62 NSCLC
NCI-H460 lung = test system: NCI-H460 lung
NCI-H522 lung = test system: NCI-H522 lung
A549/ATCC NSCLC = test system: A549/ATCC NSCLC
786-0 renal = test system: 786-0 renal
COLO 205 colon = test system: COLO 205 colon
DU-145 prostate = test system: DU-145 prostate
K-562 leukemia = test system: K-562 leukemia
MALME-3M melanoma = test system: MALME-3M melanoma
MDA-MB-231 breast = test system: MDA-MB-231 breast
RXF 393 renal = test system: RXF 393 renal
SF-268 CNS = test system: SF-268 CNS
SF-295 CNS = test system: SF-295 CNS
SF-539 CNS = test system: SF-539 CNS
UACC-257 melanoma = test system: UACC-257 melanoma
M14 melanoma = test system: M14 melanoma

Measured: growth

NC(N)=N/N=C/c1cccc(Cl)c1Cl
inactive: NCI-H23 lung 86.9% | NCI-H226 lung 84.8% | NCI-H322M lung 96.9% | HOP-62 NSCLC 82.5% | NCI-H460 lung 64.2% | NCI-H522 lung 80.8% | A549/ATCC NSCLC 87.9% | 786-0 renal 83.6% | DU-145 prostate 69.3% | MALME-3M melanoma 94.9% | MDA-MB-231 breast 81.6% | RXF 393 renal 81.3% | SF-268 CNS 69.5% | SF-295 CNS 109% | SF-539 CNS 96.4% | UACC-257 melanoma 70.1% | M14 melanoma 62.7%
active: COLO 205 colon -33.1% | K-562 leukemia 4.22%

CCCCCCCCCCCC1=NC(C)(C)CN1CC(C)O (configuration not stated)
inactive: NCI-H23 lung 64.1% | NCI-H226 lung 92.8% | NCI-H322M lung 92.2% | HOP-62 NSCLC 60.2% | NCI-H460 lung 62.6% | NCI-H522 lung 57% | A549/ATCC NSCLC 85.4% | 786-0 renal 69.1% | DU-145 prostate 80.1% | MALME-3M melanoma 79% | MDA-MB-231 breast 44% | RXF 393 renal 28.9% | SF-268 CNS 60.1% | SF-295 CNS 93.3% | SF-539 CNS 63.8% | UACC-257 melanoma 59.5%
active: COLO 205 colon -97.5% | K-562 leukemia -44.6% | M14 melanoma -2.07%

CCCCCCCC/C=C\CCCCCCCC(=O)OCCCCCC
inactive: NCI-H23 lung 98.4% | NCI-H226 lung 94.7% | NCI-H322M lung 111% | HOP-62 NSCLC 121% | NCI-H460 lung 111% | NCI-H522 lung 104% | A549/ATCC NSCLC 90.6% | 786-0 renal 105% | COLO 205 colon 124% | DU-145 prostate 103% | K-562 leukemia 100% | MALME-3M melanoma 120% | MDA-MB-231 breast 136% | RXF 393 renal 104% | SF-268 CNS 108% | SF-295 CNS 95.6% | SF-539 CNS 109% | UACC-257 melanoma 95.7% | M14 melanoma 112%

C#CCO[C@H]1CC[C@H](OCC#C)[C@@H]2[C@H]1[C@H]1C[C@@H]3[C@@]4(C)CCC[C@@](C)(C(=O)OC)[C@@H]4CC[C@@]23C=C1C(C)C
inactive: NCI-H23 lung 64.3% | NCI-H226 lung 81.7% | NCI-H322M lung 88.5% | HOP-62 NSCLC 77.5% | NCI-H460 lung 104% | A549/ATCC NSCLC 57.1% | COLO 205 colon 83.5% | DU-145 prostate 94.3% | K-562 leukemia 79.7% | MDA-MB-231 breast 65% | RXF 393 renal 94.9% | SF-268 CNS 81.1% | SF-295 CNS 92.7% | SF-539 CNS 70.9% | UACC-257 melanoma 56% | M14 melanoma 93.8%
active: NCI-H522 lung -66.5% | 786-0 renal -23.5% | MALME-3M melanoma -41.7%

CCC(=O)NC1=C(Cl)C(=O)C(NC(=O)CC)=C(Cl)C1=O
inactive: NCI-H23 lung 94% | NCI-H226 lung 113% | NCI-H322M lung 107% | HOP-62 NSCLC 111% | NCI-H460 lung 108% | A549/ATCC NSCLC 103% | 786-0 renal 105% | DU-145 prostate 44.3% | MDA-MB-231 breast 91.6% | RXF 393 renal 39.9% | SF-268 CNS 118% | SF-295 CNS 137% | SF-539 CNS 117% | UACC-257 melanoma 107% | M14 melanoma 93.7%
active: NCI-H522 lung -82.7% | COLO 205 colon -91.4% | K-562 leukemia -24.3% | MALME-3M melanoma -63.4%

CCc1onc(-c2ccc(OC)cc2)c1-c1ccccc1OCCN(CC)CC
inactive: NCI-H23 lung 85.4% | NCI-H226 lung 93.5% | NCI-H322M lung 76.6% | HOP-62 NSCLC 90.4% | NCI-H460 lung 98.7% | NCI-H522 lung 88.5% | A549/ATCC NSCLC 101% | 786-0 renal 75.9% | COLO 205 colon 67% | DU-145 prostate 96.7% | K-562 leukemia 70.7% | MALME-3M melanoma 97.7% | MDA-MB-231 breast 93.3% | RXF 393 renal 82.2% | SF-268 CNS 85.8% | SF-295 CNS 79.5% | SF-539 CNS 90.2% | UACC-257 melanoma 111% | M14 melanoma 76.3%

CC(C)CC1NC(=O)C(CC(C)C)N(CO)C1=O (configuration not stated)
inactive: NCI-H23 lung 104% | NCI-H226 lung 91.3% | NCI-H322M lung 95% | HOP-62 NSCLC 107% | NCI-H460 lung 116% | NCI-H522 lung 90.4% | A549/ATCC NSCLC 102% | 786-0 renal 102% | COLO 205 colon 111% | DU-145 prostate 119% | K-562 leukemia 97.1% | MALME-3M melanoma 101% | MDA-MB-231 breast 97.1% | RXF 393 renal 111% | SF-268 CNS 112% | SF-295 CNS 120% | SF-539 CNS 111% | UACC-257 melanoma 102% | M14 melanoma 101%

CCN(CC)CCNC(=O)n1cc(-c2ccncc2)c(-c2cc(Cl)cc(OC)c2)n1
inactive: NCI-H23 lung 80.1% | NCI-H226 lung 38.7% | NCI-H322M lung 114% | HOP-62 NSCLC 35.9% | NCI-H460 lung 97.9% | NCI-H522 lung 92.3% | A549/ATCC NSCLC 49.5% | 786-0 renal 71.5% | COLO 205 colon 46.2% | DU-145 prostate 81.3% | K-562 leukemia 66.7% | MALME-3M melanoma 111% | MDA-MB-231 breast 82.8% | RXF 393 renal 61.8% | SF-268 CNS 73.9% | SF-295 CNS 80.3% | SF-539 CNS 44% | UACC-257 melanoma 89.4% | M14 melanoma 108%
